# This is a sample that favours compounds with a hit; in the whole collection about 10% have one here.
# NIH3T3 tox: Cytotoxic Profiling in NIH 3T3 Cell Line of Diverse Libraries Using Quantitative High-Throughput Screening; NIH 3T3 viability, CellTiter-Glo ATP luminescence, 48-72 h; Potency, µM (series often up to 96.7 µM), hits mostly inhibitors; 94,000 tested, 4.3% active; AID 1345082, 2018; further: nearly all actives have a fitted effect of over 55% in size
#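 ATP-dependent luminescence (CellTiter-Glo) served as the viability signal for NIH 3T3 cells treated with compound for 48 or 72 hr at 37 °C.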
# HEK cytotox: Cytotoxic Profiling in HEK 293 Cell Line of Diverse Libraries Using Quantitative High-Throughput Screening. HEK 293 viability, ATP luminescence (CellTiter-Glo), 48-72 h. 94,000 tested, 6.6% active. Potency, µM (highest dose often 115 µM), usual class: inhibitors; further: nearly all actives have a fitted effect of over 60% in size
#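 Cytotoxicity was scored by loss of ATP-coupled luminescence (CellTiter-Glo) in HEK 293 cells. Compound treatment ran 48 or 72 hr at 37 degree Celsius, 5% CO2, 95% humidity.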
# GPT2 inhibitor: Primary qHTS assay for inhibitors of Glutamate pyruvate transaminase 2 (GPT2); 100,000 tested, 0.25% active; AID 1671188, 2021; Potency, µM (series often up to 57.7 µM), usual class: inhibitors; Recombinant GPT2, coupled pyruvate oxidase/HRP Amplex Red fluorescence; further: nearly all actives have a fitted effect of over 60% in size
#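 GPT2 10ng/uL, a-KG 250uM, L-Ala 2mM, HEPES pH7.5 + 0.0001% Tween; 30 min RT. Then Amplex mix (PO/HRP/ThPP), 30 min RT dark, fluorescence. AOA 50uM used as positive control.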
# FLuc inh: Firefly luciferase inhibition profiling of diverse chemical library using quantitative high-throughput screening; Luciferin 4-monooxygenase (Photinus pyralis), P08659; purified P. pyralis luciferase, luminescence, biochemical; Potency, µM (doses to about 115 µM), most hits filed as inhibitors; 76,000 tested, 2.5% active; further: nearly all actives have a fitted effect of over 65% in size
#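 Purified 10nM P. pyralis luciferase with 10uM D-luciferin and 10uM ATP in 50mM Tris acetate pH 7.5, 10mM Mg acetate, 0.01% Tween-20, 0.05% BSA. qHTS titration; luminescence read by CCD imager.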
# hNpr1 antagonist: Natriuretic polypeptide receptor (hNpr1) antagonism - Primary qHTS | Atrial natriuretic peptide receptor 1 (Homo sapiens), P16066 | HEK293 hNpr1 GloSensor cGMP, ANP-stimulated luminescence | Potency, µM (top dose mostly 46.3 µM), actives largely listed as inhibitors | 76,000 tested, 1.6% active | AID 1347048, 2019; calls by dose curve; further: nearly all actives have a fitted effect of over 60% in size
# Target sequence (P16066 whole entry, looked up): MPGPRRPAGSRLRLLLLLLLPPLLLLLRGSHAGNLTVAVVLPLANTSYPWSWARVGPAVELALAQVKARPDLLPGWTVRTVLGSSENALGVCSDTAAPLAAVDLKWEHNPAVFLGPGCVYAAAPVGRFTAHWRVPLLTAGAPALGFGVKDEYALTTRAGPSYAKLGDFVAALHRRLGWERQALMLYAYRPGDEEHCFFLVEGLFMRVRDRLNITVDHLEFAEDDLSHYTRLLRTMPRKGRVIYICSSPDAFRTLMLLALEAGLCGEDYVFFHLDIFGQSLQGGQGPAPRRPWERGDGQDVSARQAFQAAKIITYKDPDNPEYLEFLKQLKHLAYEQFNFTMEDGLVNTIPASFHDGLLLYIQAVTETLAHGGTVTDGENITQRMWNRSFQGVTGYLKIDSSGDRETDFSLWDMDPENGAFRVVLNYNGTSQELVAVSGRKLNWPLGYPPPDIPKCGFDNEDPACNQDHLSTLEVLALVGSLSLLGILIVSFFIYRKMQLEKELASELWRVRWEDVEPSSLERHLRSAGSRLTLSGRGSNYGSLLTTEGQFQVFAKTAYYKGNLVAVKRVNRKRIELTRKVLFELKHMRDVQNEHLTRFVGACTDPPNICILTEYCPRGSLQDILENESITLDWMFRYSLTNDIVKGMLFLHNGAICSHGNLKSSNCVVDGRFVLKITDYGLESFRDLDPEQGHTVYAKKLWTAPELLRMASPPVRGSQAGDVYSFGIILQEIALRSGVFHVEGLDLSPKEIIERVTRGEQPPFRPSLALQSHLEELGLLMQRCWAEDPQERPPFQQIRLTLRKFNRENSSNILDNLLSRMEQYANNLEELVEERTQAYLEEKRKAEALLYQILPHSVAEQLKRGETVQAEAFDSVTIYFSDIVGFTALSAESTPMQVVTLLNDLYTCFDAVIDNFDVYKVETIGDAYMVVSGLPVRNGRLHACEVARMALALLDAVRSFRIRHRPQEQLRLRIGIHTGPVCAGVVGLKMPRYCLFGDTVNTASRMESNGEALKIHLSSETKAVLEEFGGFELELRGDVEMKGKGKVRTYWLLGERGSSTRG
#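 HEK293 cells stably expressing human Npr1 and cGMP GloSensor pGS-40F, loaded 2 h with 2% GloSensor reagent, given compound 30 min at room temperature. Luminescence read before and 20 min after 0.1 nM hNppA.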
# Numbers stand for hits; 0 = inactive; ? = inconclusive; - = no result given; ! = not active in a repeat; [ ] = another dose, or the depositor's remark. Unless noted, the call rests on the fitted dose curve; in most records, active means well fitted curve in the direction sought with a large enough effect; inconclusive means small, poorly fitted or top-dose-only effect, or another doubt; inactive means no such curve, though single readings can be large; an effect the other way counts as inactive or inconclusive.
SMILES,NIH3T3 tox,HEK cytotox,GPT2 inhibitor,FLuc inh,hNpr1 antagonist
COc1cc(CNc2nc(-c3c(C)noc3C)cc3cc(CN(C)C)oc23)cc(OC)c1,?,?,0,0,0
CN1CCCCCC(O)c2cc(C(=O)Nc3cccc(OC(F)(F)F)c3)ccc21 (stereo not drawn),28µM,25µM,?,0,?
CC1CN(C(=O)C2CCN(c3nc(-c4ccccc4)nc4c3CCC4)CC2)CCN1 (stereo not drawn),?,?,0,0,0
O=C(NCc1ccccc1)c1nc2sccn2c1-c1ccncc1,?,112µM,0,-,-
CCCN1CCc2[nH]cnc2C12CCN(C(=O)c1ccc(CC)s1)CC2,0,0,0,0,0
COc1ccc(C(=O)N2CCC(CCn3c(C)cnc3-c3cccnc3)CC2)cc1,?,0,?,-,-
C[C@]12C=CC(=O)C=C1CC[C@@H]1C2=CC[C@]2(C)[C@@H](C(=O)CN3CCN(c4cc(N5CCCC5)nc(N5CCCC5)n4)CC3)CC[C@@H]12,-,-,0.71µM,-,-
O=c1cc(N2CCOCC2)oc2c(NCc3cnccn3)nccc12,100µM,0,0,0,0
Cc1nc([C@@H]2CN(Cc3ccccc3)C[C@H]2C(N)=O)n[nH]1,0,0,0,0,0
COC(=O)[C@@H]1Cc2c([nH]c3ccccc23)[C@H]2C[C@@H](NCCNC(C)=O)C[C@@H](c3ccccc3F)N21,79µM,?,0,?,0
CC(C)N(C)C(=O)Cn1ncc(N(C)CCc2ccccc2)cc1=O,0,0,0,0,0
CN1c2cc(C(=O)Nc3cccc(OC(F)(F)F)c3)ccc2C(=O)N2CCCCCC21 (stereo not drawn),0,?,0,0,0
COc1ccccc1-c1cccc(CN2CCC(NC(=O)Cc3cccc(Cl)c3)CC2)c1,25.1µM,?,?,-,-
OC(c1cccc(C(F)(F)F)c1)c1nc(Nc2cccnc2)n[nH]1 (stereo not drawn),0,?,0,0,0
Cc1ccc(C(=O)N2CCC(Cc3nc(C(C)C)no3)CC2)cc1C,44.7µM,?,0,0,?
CCCNC(=O)N(C1CCOCC1)C1CCN(C(=O)c2ccc(CC)cc2)CC1,?,0,0,0,0
Cc1c(F)cccc1NC(=O)N1CCCC(Cn2c(C)nc3cccnc32)C1 (stereo not drawn),?,?,0,0,0
CNc1cc(C2CC(NC(=O)COc3ccc(Cl)cc3C)C2)nc(N)n1 (stereo not drawn),40µM,18µM,0,0,0
COc1ccc(C(=O)N2CCCn3nc(C)c(-c4ccccc4-c4ccccc4)c32)cc1,?,35.5µM,0,0,0
COC(=O)N1CC(N2C(=O)c3c(c(C)nn3-c3ccccc3)C2C(C)C)C1 (stereo not drawn),0,?,-,-,-
Cc1ccc(N2CCC(NC(=O)Cc3cccc(F)c3)C2=O)cc1 (stereo not drawn),32µM,25µM,0,0,0
Cc1ccc(CN2CCC3(CC2)COCCN3C(=O)OCc2ccccc2)o1,45µM,28µM,0,0,0
COC(=O)[C@@H]1Cc2c[nH]c3cccc(c23)[C@H](CC(C)C)N1,0,?,0,0,0
COCCNC(=O)c1ccc2nnc(-c3cccnc3)n2c1,0,0,0,-,-
CC1=C[C@@H](CNC(=O)C2CCC2)[C@H](C(C)C)C[C@H]1Cc1nc2ccc(F)cc2[nH]1,40µM,28µM,?,0,?
SMILES,NIH3T3 tox,HEK cytotox,GPT2 inhibitor,FLuc inh,hNpr1 antagonist
CCCn1cc(C2CCN(S(=O)(=O)c3c(C)cc(C)cc3C)CC2)c2ccccc21,?,?,0,0,0
O=C(NC[C@@H]1CCCN1)C1CCN(c2nc(-c3ccccc3)nc3c2CCC3)CC1,22µM,32µM,0,0,0
COCc1ccc2c(c1)c(OC(C)(C)C(=O)N1CCOCC1)nn2Cc1cccnc1,31.6µM,0,0,0,0
Cc1nn(Cc2ccccc2)c(C)c1[C@@H]1C=C[C@@H](NC(=O)Nc2cccc(C#N)c2)C1,?,71µM,0,0,0
O=C(Nc1ccccc1F)NC1CCN(Cc2cccc(-c3cccs3)c2)CC1,25µM,25µM,0,-,-
O=C(NCc1ccccn1)c1cccc2c1CCN2C(=O)C1CC1,?,0,0,0,0
COc1ccc(CCc2nc3nccc(-c4ccc5c(c4)OCCCO5)n3n2)cc1OC,?,45µM,0,?,0
COc1ccc(-c2cnc3[nH]cc(CC(=O)NCc4cccnc4)c3c2)cn1,79µM,?,0,?,0
COc1ccccc1-c1cccc(CN2CCC(NC(=O)Cc3ccc(F)cc3)CC2)c1,31.6µM,?,?,-,-
O=C(OCc1ccccc1)N1CCOCC12CCN(Cc1nccs1)CC2,?,?,0,0,?
O=C(NCc1ccc(F)cc1)C1CCc2sc(C(=O)N3CCCC3)cc2C1 (stereo not drawn),?,50µM,0,0,0
O=S(=O)(c1ccccc1)N1CCC(F)(c2nc(-c3ccncc3)no2)CC1,?,32µM,0,-,-
C=CCC1(CO)CCCN(Cc2cc(C3CCCCC3)no2)C1 (stereo not drawn),?,39.8µM,0,0,0
Cn1nc(C(=O)N2CCC3(CC2)N=C(c2cccc(Br)c2)NO3)c2ccccc21,?,44.7µM,0,0,0
Cc1ccc(C)c(C(=O)N2CCC3(CC2)NC(=O)N(c2ccc(F)cc2)N3)c1,?,?,?,0,0
CCc1noc(-c2cn(C3CCN(C(=O)Cc4cccc(OC)c4)CC3)nn2)n1,0,0,0,0,0
Cn1ncc2c(C(=O)Nc3cccc(Cl)c3)cc(-c3ccccc3F)nc21,0,?,-,-,-
Cc1ccc(C(=O)N2CCC3(CC2)C(=NC2CCCCC2)NC(=O)N3c2cc(F)cc(F)c2)cc1,32µM,0,0,-,-
Cc1ccccc1CNC[C@H]1Cn2c(-c3ccccc3)cnc2CO1,?,112µM,0,0,0
COC(=O)CNC(=O)C1CN(S(=O)(=O)c2cccs2)CC12CCCCC2 (stereo not drawn),0,0,0,0,0
O=C1Nc2ccc(-c3ccc(Cl)cc3)cc2C(=O)N2CCN(C(=O)C3CCCCC3)C[C@H]12,?,39.8µM,0,0,0
OC(c1nc(Nc2cccc(Cl)c2)n[nH]1)C1CC1 (stereo not drawn),?,0,0,45µM,0

# Assay outcomes deposited in PubChem BioAssay by National Center for Advancing Translational Sciences (NCATS).
